Measurements as given in PubChem BioAssay (EPA / NIEHS).
Several values for one entry are separate records, joined by “and”; a condition that tells them apart may be missing. Identical values can stand only once. Results filed as inconclusive are left out. A structure can be active in one record and inactive in another. Activity calls are given as the source filed them. How the source made its calls: active means hit-call score of the fitted dose curve at least 0.9, where 1 is the maximum; inconclusive means response in the unintended direction; inactive means score below 0.9.

How the values were obtained:
[1] = TOX21_p53_BLA_p2_viability: Viability Assessment in the Tox21 HCT-116 p53 Agonism Beta-lactamase Assay, Phase 2 (AID 2283591);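 further: actives lower the ATP signal meaning cytotoxicity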
Summary of the method: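 HCT116 p53-bla cells, 4000/well, dosed after 5 h plating (217-fold dilution of DMSO stocks) and incubated 16 h at 37C. Viability taken as cellular ATP by CellTiter-Glo luminescence after 30 min RT; signal loss marks cytotoxicity.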

[2] = biological target: Cellular tumor antigen p53 (Homo sapiens) (UniProt P04637); assay: TOX21_p53_BLA_p2_ratio: Tox21 HCT-116 p53 Agonism Beta-lactamase Assay, Ratio, Phase 2 (AID 2283592)
Sequence of Cellular tumor antigen p53 (Homo sapiens) (P04637 whole entry, looked up): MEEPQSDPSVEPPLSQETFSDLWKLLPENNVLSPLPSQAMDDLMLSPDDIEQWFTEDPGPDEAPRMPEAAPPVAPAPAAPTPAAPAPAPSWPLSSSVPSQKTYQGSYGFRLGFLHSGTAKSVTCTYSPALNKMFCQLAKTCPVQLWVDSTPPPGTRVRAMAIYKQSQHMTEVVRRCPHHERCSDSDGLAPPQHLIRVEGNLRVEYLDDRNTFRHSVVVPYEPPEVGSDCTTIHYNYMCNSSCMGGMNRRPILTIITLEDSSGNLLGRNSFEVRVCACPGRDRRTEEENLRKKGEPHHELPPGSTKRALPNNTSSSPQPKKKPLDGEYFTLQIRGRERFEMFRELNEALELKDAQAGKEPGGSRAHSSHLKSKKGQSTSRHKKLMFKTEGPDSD
Summary of the method: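 An inducible beta-lactamase reporter in HCT116 cells signals p53 pathway activation. After 16 h chemical exposure at 37C, cells load CCF4-AM substrate for 2 h at room temperature; activity is the cleaved/uncleaved emission ratio relative to DMSO.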

[3] = TOX21_p53_BLA_p3_viability: Viability Assessment in the Tox21 HCT-116 p53 Agonism Beta-lactamase Assay, Phase 3 (AID 2283593);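 further: cells exposed to compound for 16 h before reading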
Summary of the method: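 HCT116 cells, 4000/well, dosed 5 h after plating by pin transfer (217-fold dilution from DMSO stock) and incubated 16 h at 37C, 5% CO2. Viability read as ATP luminescence with CellTiter-Glo after 30 min at room temperature.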

[4] = biological target: Cellular tumor antigen p53 (Homo sapiens) (UniProt P04637); assay: TOX21_p53_BLA_p3_ratio: Tox21 HCT-116 p53 Agonism Beta-lactamase Assay, Ratio, Phase 3 (AID 2283596)
Summary of the method: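 HCT116 p53-bla cells (4000/well) given compound in DMSO (217-fold dilution) after 5 h, incubated 16 h at 37C. CCF4-AM substrate 2 h at room temperature; 460/530 nm emission ratio, gain fitted against DMSO.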

[5] = biological target: Cellular tumor antigen p53 (Homo sapiens) (UniProt P04637); assay: TOX21_p53_BLA_p5_ratio: Tox21 HCT-116 p53 Agonism Beta-lactamase Assay, Ratio, Phase 5 (AID 2283599)
Summary of the method: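 HCT-116 p53-bla cells (4000/well) plated 5 h, dosed with compound (217-fold DMSO dilution) for 16 h at 37 C; CCF4-AM substrate 2 h at room temperature. Activity is the 460/530 nm emission ratio (405 nm excitation), fitted in gain-of-signal direction versus DMSO.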

[6] = TOX21_p53_BLA_p5_viability: Viability Assessment in the Tox21 HCT-116 p53 Agonism Beta-lactamase Assay, Phase 5 (AID 2283600)
Summary of the method: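 Counter-readout for cytotoxicity: ATP-dependent luminescence from CellTiter-Glo, read in the beta-lactamase wells after 30 min at RT, following a 16 h compound exposure at 37C.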

[7] = biological target: Cellular tumor antigen p53 (Homo sapiens) (UniProt P04637); assay: TOX21_p53_BLA_p4_ratio: Tox21 HCT-116 p53 Agonism Beta-lactamase Assay, Ratio, Phase 4 (AID 2283601)
Summary of the method: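 HCT-116 p53 beta-lactamase reporter cells (4000/well) preincubated 5 h, then compound (217-fold dilution of DMSO stock) for 16 h at 37C. CCF4-AM substrate added 2 h at room temperature; 460/530 nm emission ratio fitted upward versus DMSO.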

[8] = TOX21_p53_BLA_p4_viability: Viability Assessment in the Tox21 HCT-116 p53 Agonism Beta-lactamase Assay, Phase 4 (AID 2283597);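 further: hits lower the luminescence signal meaning cytotoxicity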
Summary of the method: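 Compound exposure of HCT116 cells lasts 16 h at 37C, 5% CO2, with DMSO stocks diluted 217-fold. Cellular ATP is then quantified by CellTiter-Glo luminescence after 30 min at room temperature.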

Measured: AC50

O=c1[nH]c(=O)c2cn[nH]c2[nH]1
not listed: [8]
inactive: all other assays above

COC(C)(C)CCO
inactive: [1] | [2] | [5] | [6] | [7]

Cc1ncc[nH]1
not listed: [6]
inactive: all other assays above

Nc1ccccc1[N+](=O)[O-]
inactive: all assays above

c1ccc2[nH]cnc2c1
not listed: [4] | [6]
inactive: all other assays above

COC(=O)c1cccnc1
inactive: all assays above

CCCCN(CCCC)C(=O)N(CCCC)CCCC
not listed: [8]
inactive: all other assays above

CCCCCCCC(=O)OCCCCCC
inactive: [2] | [3] | [5] | [6] | [7]

FC(F)(F)COCC(F)(F)F
not listed: [1] | [8]
inactive: all other assays above

CCCCOC(=O)CCCCCCCC(=O)OCCCC
inactive: [2] | [5]

C1CCCCC1
inactive: [8] | [5] | [6] | [7]

CCOc1ccccc1O
inactive: [2] | [5] | [6] | [7]

CCC(Cl)C(Cl)C(Cl)CC(Cl)C(Cl)C(C)Cl (centres undefined)
not listed: [1]
inactive: all other assays above

CC(C)CCCCCCCCCCCCCCC(=O)O
inactive: [2] | [3] | [4] | [5] | [7]

C=C(C)C(=O)OCCOC1CC2CC1C1C=CCC21 (centres undefined)
not listed: [1] | [7]
inactive: all other assays above

Cc1cc(CCC(=O)OCCOCCOCCOC(=O)CCc2cc(C)c(O)c(C(C)(C)C)c2)cc(C(C)(C)C)c1O
inactive: [2] | [3] | [6] | [7]

CCCCCCCCCCCCN1CCCCCC1=O
inactive: [2] | [3] | [4] | [5] | [7]

CC(C)c1ccccc1O
inactive: [2] | [3] | [4] | [8] | [6]

Cc1ccc(S(N)(=O)=O)cc1
inactive: [2] | [3] | [4] | [5] | [7]

CC/C=C\CCOC(=O)CC
inactive: [3] | [4] | [5] | [7]

C[C@H]1C[C@@H](O)CC(C)(C)C1
inactive: [2] | [4] | [5] | [7]

Cc1ccc(-c2ccccc2)cc1
inactive: [2] | [3] | [4] | [5] | [6]

c1ccc(Oc2ccccc2)cc1
inactive: [2] | [3] | [8] | [5] | [7]

CCCC[P+](CCCC)(CCCC)CCCC
inactive: [2] | [3] | [8] | [5] | [6] | [7]
active: [6] 14.5 µM

CCCC(=O)C(CC)Sc1ccoc1C (centres undefined)
inactive: [3] | [4] | [8] | [6] | [7]

OCCc1ccccc1
inactive: [2] | [3] | [4] | [5] | [7]

c1ccc2cc(Nc3ccc(Nc4ccc5ccccc5c4)cc3)ccc2c1
active: [4] 73.5 µM
inactive: [2] | [3] | [4] | [8] | [5] | [6] | [7]

COc1ccc(CCN2CCC(Nc3nc4ccccc4n3Cc3ccc(F)cc3)CC2)cc1
inactive: [3]
active: [2] 31.1 µM and 43.8 µM | [3] 15.2 µM | [4] 37.5 µM | [8] 14.4 µM and 23 µM | [5] 38.8 µM and 42.9 µM | [6] 25.7 µM and 40.5 µM | [7] 32.5 µM and 43.3 µM

Cc1ccc(S(=O)(=O)Oc2ccc(N=Nc3ccc(-c4ccc(N=Nc5c(O)ccc6cc(S(=O)(=O)O)cc(S(=O)(=O)O)c56)c(C)c4)cc3C)cc2)cc1
not listed: [1]
inactive: all other assays above

CSCCC=O
inactive: [2] | [3] | [5] | [6] | [7]

COC(CC(C)CCCC(C)(C)O)OC (centres undefined)
inactive: [1] | [8] | [5] | [7]

CC(C)CCCCCCc1ccc(OCCOCCO)cc1
not listed: [1] | [2]
inactive: all other assays above

COC(C)(C)CC(C)=O
inactive: [3] | [5]

CCc1cc(C(C)(C)C)c(O)c(C(C)(C)C)c1
not listed: [1]
inactive: all other assays above

C[N+](C)(C)CCCCCC[N+](C)(C)C
inactive: [2] | [8] | [5] | [7]

COc1ccccc1N=Nc1c(S(=O)(=O)O)cc2cc(S(=O)(=O)O)cc(NC(C)=O)c2c1O
not listed: [1] | [6]
inactive: all other assays above

CCC(=O)O[C@@H]1C[C@H]2CC[C@]1(C)C2(C)C
inactive: [4] | [5] | [7]

CCCCCCCCN1CCCC1=O
inactive: [4] | [5] | [6] | [7]

COc1ccc(N)c([N+](=O)[O-])c1
inactive: [3] | [4] | [5] | [6] | [7]

CC(C)C[C@H](NC(=O)OCC1c2ccccc2-c2ccccc21)C(=O)O
inactive: [2] | [8] | [5] | [6]

Nc1ccn([C@H]2CS[C@@H](CO)O2)c(=O)n1
inactive: [2] | [4] | [5] | [7]

C=C(C)C(=O)OCCOCCOCCOC(=O)C(=C)C
inactive: [2] | [3] | [5] | [6] | [7]

CCCCC1(COC(=O)CCC(=O)O)C(=O)N(c2ccccc2)N(c2ccccc2)C1=O
not listed: [1] | [4]
inactive: all other assays above
